The source of these data is PubChem BioAssay (NCATS).

Experiment [1] is described as follows: qHTS Assay for Lipid Storage Modulators (AID 1519; calls by dose curve; for activity change, negative = inhibition: % is set by controls: 0 for no effect and ±100 for the full control effect). Conditions: Drosophila S3 cells, BODIPY lipid droplet/cell ratio, laser cytometry, cells loaded with oleic acid; for activity change, negative = inhibition: at 57.5 µM (top of the series). Summed up:
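Cells seeded at 5,000 per well were treated with compounds over a concentration series and loaded with oleic acid (400 uM, as added). Lipid droplet fluorescence (488 nm excitation, 500-530 nm channel) was read by laser-scanning cytometry and normalized to 20 uM Triacsin C.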

Experiment [2] concerns the target ATP-dependent 6-phosphofructokinase (Trypanosoma brucei brucei) (UniProt O15648). Briefly: qHTS Assay to Find Inhibitors of T. brucei phosphofructokinase: hit validation (AID 492961).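 Note: luminescence reports ADP formed as PFK phosphorylates fructose-6-phosphate with ATP; % is set by controls: 0 for no effect and ±100 for the full control effect.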 Conditions: T. brucei PFK, ADP-Glo luminescence; series mostly up to 24.3 µM. Summed up:
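ADP-Glo luminescence read-out of ADP formed by 1.25 nM PFK from 0.1 mM ATP and 0.5 mM F6P (TEA pH 8.0, 45 min, RT). Compounds titrated; activity normalized to no-enzyme and full-enzyme controls.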

The target in experiment [3] is Luciferin 4-monooxygenase (Photinus pyralis) (UniProt P08659). As to the kind of experiment: Biochemical firefly luciferase enzyme assay for NPC (AID 624030).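 Note: purified P. pyralis luciferase at 10 nM with luciferin and ATP substrate; 0% = DMSO and -100% = full luciferase inhibition by PTC124 control; nearly all actives have a fitted effect of over 70% in size.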 Conditions: purified P. pyralis luciferase, luminescence, 5 min; series mostly up to 24.9 µM. In a few lines: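 Direct inhibition of firefly luciferase enzyme (10 nM final, 50 mM Tris Acetate) assessed by luminescence within 5 minutes. Percent activity scaled between DMSO and PTC124 positive control, with concentration-effect curves classified by fit quality and response.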

For experiment [4], the system named is AS120. Briefly: qHTS profiling for inhibitors of Plasmodium falciparum proliferation (AID 504749).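 For activity, negative = inhibition: 0% = DMSO vehicle and full inhibition = artemisinin control.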 Note: nearly all actives have a fitted effect of over 60% in size. Note: potency is the fitted concentration of half-maximal effect. Conditions: P. falciparum in erythrocytes, SYBR Green DNA, 72 h; series mostly up to 12.8 µM. In a few lines: (§1)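 Infected RBCs, 0.3% parasitemia/2.5% Hct final; cpd 72 h, 37 C, 5% CO2; lysis buffer with saponin/triton/SYBR Green I, o/n RT dark; FI 485/535; norm. to artemisinin (0.29 uM) and DMSO.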

The subject of experiment [5] is C2A. Described as above. Conditions: P. falciparum in erythrocytes, SYBR Green DNA, 72 h; series mostly up to 12.8 µM. Summed up:
as §1

Experiment [6] has as its system CP305. The description is as above. Conditions: P. falciparum in erythrocytes, SYBR Green DNA, 72 h; series mostly up to 12.8 µM. In a few lines:
as §1

The test system of experiment [7] is CP329. The description is as above. Conditions: P. falciparum in erythrocytes, SYBR Green DNA, 72 h; series mostly up to 12.8 µM. In a few lines:
as §1

The subject of experiment [8] is FAB9. The description is as above. Conditions: P. falciparum in erythrocytes, SYBR Green DNA, 72 h; series mostly up to 12.8 µM. Summed up:
as §1

Experiment [9] deals with N140. The experiment is described as above. Conditions: P. falciparum in erythrocytes, SYBR Green DNA, 72 h; series mostly up to 12.8 µM. Summed up: as §1
Experiment [10] concerns PC15. The description is as above. Conditions: P. falciparum in erythrocytes, SYBR Green DNA, 72 h; series mostly up to 12.8 µM. Summed up: as §1
Experiment [11] has as its system PC49. The experiment is described as above. Conditions: P. falciparum in erythrocytes, SYBR Green DNA, 72 h; series mostly up to 12.8 µM. Summed up: as §1
Experiment [12] concerns the target Ubiquitin carboxyl-terminal hydrolase 1 (Homo sapiens) (UniProt O94782). Briefly: Inhibitors of USP1/UAF1: Pilot qHTS (AID 504865).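 Note: rhodamine fluorescence freed from ubiquitin-rhodamine substrate followed over time; top concentration of the series differs between compounds; % is set by controls: 0 for no effect and ±100 for the full control effect; nearly all actives have a fitted effect of over 35% in size.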 Conditions: purified USP1/UAF1, Ub-rhodamine cleavage fluorescence; series mostly up to 114 µM. In a few lines: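 Deubiquitinase activity followed as kinetic rhodamine fluorescence release from 150 nM Ub-Rho. 1 nM USP1/UAF1 with compound, after 15 min room-temperature preincubation, in HEPES pH 7.8 buffer containing TCEP, EDTA, BSA and Tween-20.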
Background: qHTS replaces the single test concentration by a dilution series.

Experiment [13] can be described thus: qHTS profiling for inhibitors of Plasmodium falciparum proliferation (AID 504749).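 For activity, negative = inhibition: 0% = DMSO vehicle and full inhibition = artemisinin control.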 For all read-outs here: nearly all actives have a fitted effect of over 60% in size. Note: potency is the fitted concentration of half-maximal effect. Conditions: P. falciparum in erythrocytes, SYBR Green DNA, 72 h; for activity, negative = inhibition: at 28.7 µM (top of the series). In a few lines:
as §1

Experiment [14] deals with CP191. Described as above. Conditions: P. falciparum in erythrocytes, SYBR Green DNA, 72 h; series mostly up to 12.8 µM. Summed up: as §1
Experiment [15] concerns CP217. The description is as above. Conditions: P. falciparum in erythrocytes, SYBR Green DNA, 72 h; series mostly up to 12.8 µM. Summed up:
as §1

Experiment [16] concerns ECU. Described as above. Conditions: P. falciparum in erythrocytes, SYBR Green DNA, 72 h; series mostly up to 12.8 µM. Summed up:
as §1

Experiment [17] deals with TAB165. Described as above. Conditions: P. falciparum in erythrocytes, SYBR Green DNA, 72 h; series mostly up to 12.8 µM. Summed up: as §1
Experiment [18] deals with Glucocorticoid receptor (Homo sapiens) (UniProt P04150). As to the kind of experiment: GR-EFC Redistribution (AID 451; calls by dose curve; note: potency is the fitted concentration of half-maximal effect). Conditions: CHO-K1 GR-EFC translocation, beta-gal luminescence, 2 h. In a few lines: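 Translocation of GR-ED fusion to nuclear EA restores b-gal, read by luminescence after 1 h room-temperature detection. Engineered CHO-K1 biosensor cells, 1,000/well, exposed 2 h at 37 C to titrations up to 46 uM final.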

Setting [19] is: measured here: cell count channel max response.
[20] abbreviates: measured here: lipid channel max response.

SMILES strings stand for the structures. Inconclusive results are not listed. Activity calls are given as the source filed them. Unless noted, calls come from the whole dose curve; as a rule, active = well fitted curve in the direction sought with a large enough effect; inconclusive = small, poorly fitted or top-dose-only effect, or another doubt; inactive = no such curve, though single readings can be large; an effect the other way counts as inactive or inconclusive.

Chain of Luciferin 4-monooxygenase (Photinus pyralis) (P08659 whole entry, looked up): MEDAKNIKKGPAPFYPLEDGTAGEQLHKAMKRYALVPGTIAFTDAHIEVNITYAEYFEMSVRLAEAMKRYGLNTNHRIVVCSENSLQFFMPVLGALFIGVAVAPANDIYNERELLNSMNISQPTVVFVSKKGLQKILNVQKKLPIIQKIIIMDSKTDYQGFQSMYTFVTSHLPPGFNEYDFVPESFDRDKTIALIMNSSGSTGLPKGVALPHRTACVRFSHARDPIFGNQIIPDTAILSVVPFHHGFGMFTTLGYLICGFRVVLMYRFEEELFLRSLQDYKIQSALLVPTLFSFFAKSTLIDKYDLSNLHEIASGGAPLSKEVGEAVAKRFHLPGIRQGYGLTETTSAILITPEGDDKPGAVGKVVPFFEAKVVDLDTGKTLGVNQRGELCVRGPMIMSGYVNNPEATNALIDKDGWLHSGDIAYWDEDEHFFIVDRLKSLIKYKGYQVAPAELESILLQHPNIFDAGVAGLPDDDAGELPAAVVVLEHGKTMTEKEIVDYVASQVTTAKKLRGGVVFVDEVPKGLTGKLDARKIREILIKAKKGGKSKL
Chain of Ubiquitin carboxyl-terminal hydrolase 1 (Homo sapiens) (O94782 whole entry, looked up): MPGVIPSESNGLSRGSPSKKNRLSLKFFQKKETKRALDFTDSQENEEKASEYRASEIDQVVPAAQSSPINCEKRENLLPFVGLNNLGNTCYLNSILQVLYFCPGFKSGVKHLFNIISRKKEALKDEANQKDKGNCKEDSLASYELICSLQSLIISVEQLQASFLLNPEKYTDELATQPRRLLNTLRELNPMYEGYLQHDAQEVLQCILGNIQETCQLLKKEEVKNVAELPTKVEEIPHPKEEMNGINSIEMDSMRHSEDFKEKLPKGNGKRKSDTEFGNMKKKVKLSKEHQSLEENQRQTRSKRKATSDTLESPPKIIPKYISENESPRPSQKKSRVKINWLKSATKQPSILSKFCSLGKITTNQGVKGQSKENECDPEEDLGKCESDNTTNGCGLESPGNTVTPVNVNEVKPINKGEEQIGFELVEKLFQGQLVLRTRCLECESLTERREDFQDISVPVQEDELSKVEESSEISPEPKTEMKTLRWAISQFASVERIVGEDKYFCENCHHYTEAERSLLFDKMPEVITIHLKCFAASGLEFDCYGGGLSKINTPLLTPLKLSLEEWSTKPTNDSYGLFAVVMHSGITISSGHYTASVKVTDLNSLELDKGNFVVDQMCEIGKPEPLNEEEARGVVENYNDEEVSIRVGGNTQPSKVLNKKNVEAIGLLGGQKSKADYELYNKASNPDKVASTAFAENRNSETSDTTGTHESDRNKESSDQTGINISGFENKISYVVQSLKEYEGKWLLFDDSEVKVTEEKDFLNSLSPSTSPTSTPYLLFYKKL
Chain of ATP-dependent 6-phosphofructokinase (Trypanosoma brucei brucei) (O15648 whole entry, looked up): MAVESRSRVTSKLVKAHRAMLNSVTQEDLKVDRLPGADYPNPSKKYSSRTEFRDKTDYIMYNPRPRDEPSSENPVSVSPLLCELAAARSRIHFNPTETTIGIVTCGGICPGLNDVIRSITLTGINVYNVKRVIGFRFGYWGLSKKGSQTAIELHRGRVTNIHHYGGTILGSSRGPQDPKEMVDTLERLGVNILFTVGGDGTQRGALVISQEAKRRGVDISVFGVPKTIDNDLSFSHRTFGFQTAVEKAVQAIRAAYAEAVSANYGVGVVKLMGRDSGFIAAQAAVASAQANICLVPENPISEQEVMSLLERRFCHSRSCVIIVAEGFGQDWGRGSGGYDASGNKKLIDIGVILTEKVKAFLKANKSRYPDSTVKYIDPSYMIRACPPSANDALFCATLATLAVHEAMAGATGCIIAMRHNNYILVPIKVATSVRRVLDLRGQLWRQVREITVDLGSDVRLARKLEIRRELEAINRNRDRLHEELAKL
Chain of Glucocorticoid receptor (Homo sapiens) (P04150 whole entry, looked up, the tested form may be a part): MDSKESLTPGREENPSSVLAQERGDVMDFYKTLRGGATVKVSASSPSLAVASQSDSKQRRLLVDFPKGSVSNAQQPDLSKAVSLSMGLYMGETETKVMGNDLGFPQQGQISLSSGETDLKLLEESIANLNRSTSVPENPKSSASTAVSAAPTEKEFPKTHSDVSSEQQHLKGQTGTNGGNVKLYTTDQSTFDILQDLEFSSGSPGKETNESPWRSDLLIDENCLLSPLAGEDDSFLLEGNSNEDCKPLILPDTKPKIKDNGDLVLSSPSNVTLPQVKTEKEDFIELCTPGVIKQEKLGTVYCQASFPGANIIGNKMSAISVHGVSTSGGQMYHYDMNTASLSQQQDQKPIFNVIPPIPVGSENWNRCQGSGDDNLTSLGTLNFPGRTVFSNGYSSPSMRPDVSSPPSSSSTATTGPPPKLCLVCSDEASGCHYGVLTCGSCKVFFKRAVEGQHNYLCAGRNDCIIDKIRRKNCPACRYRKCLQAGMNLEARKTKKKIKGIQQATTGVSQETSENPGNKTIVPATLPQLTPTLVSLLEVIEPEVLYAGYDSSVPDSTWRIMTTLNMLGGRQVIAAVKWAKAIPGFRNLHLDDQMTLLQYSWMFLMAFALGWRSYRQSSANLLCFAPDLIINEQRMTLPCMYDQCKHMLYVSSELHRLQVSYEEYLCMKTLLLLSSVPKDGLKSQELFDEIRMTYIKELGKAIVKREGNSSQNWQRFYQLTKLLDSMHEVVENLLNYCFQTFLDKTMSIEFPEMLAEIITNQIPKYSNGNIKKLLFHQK

Regarding `CC(=O)OCC(=O)[C@@]12OC3(CCCC3)OC1CC1C3CCC4=CC(=O)C=C[C@@]4(C)[C@]3(F)C(O)C[C@]12C` (some centres not stated), in experiment [1], the activity change, negative = inhibition is 9.16% (inactive). Further, the max response in experiment [1] (setting [19]) was -2.26%; in [1] (setting [20]), 7.71%. Besides, in experiment [2], the result was inactive. For the same molecule, the Potency entry in [3], in experiment [5], in [6], in experiment [7], in [8] and in experiment [10] was “inactive” throughout. Further, the Potency entry in experiment [11] was “inactive”. Also, the Potency in experiment [4] and in experiment [9] was 11.2 µM (active) in each case.
As to `CC1(C)S[C@H]2C(NC(=O)[C@@H](N)c3ccc(O)cc3)C(=O)N2[C@@H]1C(=O)O` (some centres not stated), in experiment [1], the activity change, negative = inhibition was 9.47% (inactive). Besides, the max response in experiment [1] (setting [19]) worked out at 17.1%; in experiment [1] (setting [20]), 32.6%. In addition, the molecule was called inactive in experiment [2]. Moreover, the Potency entry in [12], in experiment [3], in experiment [4], in experiment [5], in [14] and in experiment [15] was “inactive” throughout. The Potency result in experiment [6], in experiment [7], in experiment [16], in experiment [8], in experiment [9] and in experiment [10] was “inactive” in each case. Further, the Potency entry in experiment [11] and in experiment [17] was “inactive” throughout. Moreover, in [13] (parasite line A), the activity, negative = inhibition was -0.804% (inactive).
On to `COC1C=CO[C@@]2(C)Oc3c(C)c(O)c4c(O)c(c5c(nc6cc(C)ccn65)c4c3C2=O)NC(=O)/C(C)=C\C=CC(C)C(O)[C@@H](C)C(O)C(C)[C@@H](OC(C)=O)C1C` (some centres not stated), for which the activity change, negative = inhibition in experiment [1] was -13.7% (inactive). The results for the max response in experiment [1] (setting [19]) and in [1] (setting [20]) were -0.865% and -14.4%, respectively. Moreover, the molecule was classed as inactive in experiment [2]. Also, in experiment [3], the Potency result is “inactive”. The Potency in [13] (parasite line A) is 14.1 µM (active); in experiment [13] (parasite line B) it was 10 µM (active); in experiment [4] it was 2.51 µM (active); in [5], 10 µM (active); in [14] it was 11.2 µM (active); in [15], 10 µM (active). Also, the Potency is 12.6 µM (active) in [16], 3.55 µM (active) in experiment [9], 12.6 µM (active) in experiment [10] and 2.24 µM (active) in experiment [17].
For the molecule `CN(C)CCCOC1C(C(O)CO)OC2OC(C)(C)O[C@@H]21` (some centres not stated), in [1], the activity change, negative = inhibition is 4.25% (inactive). The max response in experiment [1] (setting [19]) stood at 11.4%; in experiment [1] (setting [20]) it was 18.7%. For the same molecule, in experiment [2], the result was inactive. Also, the Potency result in [12], in experiment [3], in experiment [4], in experiment [5], in experiment [14] and in [15] was “inactive” throughout. In addition, the Potency result in [6], in experiment [7], in experiment [16], in experiment [8], in experiment [9] and in experiment [10] was “inactive” in each case. Also, the Potency result in experiment [11] and in experiment [17] was “inactive” in each case. In addition, the activity, negative = inhibition in [13] (parasite line A) is 6.96% (inactive); in experiment [13] (parasite line B) it was 11.3% (inactive).
On to `Nc1ncnc2c1nc(Br)n2[C@H]1O[C@H]2COP(=O)(O)O[C@H]2[C@@H]1O`, for which the Potency in experiment [18] was > 46 µM (inactive). In addition, in experiment [1], the activity change, negative = inhibition was -1.26% (inactive). The results for the max response in experiment [1] (setting [19]) and in experiment [1] (setting [20]) were 2.68% and 0.508%, respectively. Besides, the Potency entry in experiment [12] was “inactive”.
In the case of `OCC1O[C@H](OC2C(CO)O[C@@](O)(CO)C2O)C(O)C(O)C1O` (some centres not stated), in [1], the activity change, negative = inhibition is 5.94% (inactive). Moreover, the max response came to 14.3% in experiment [1] (setting [19]) and 24% in [1] (setting [20]). Besides, the molecule was called inactive in experiment [2]. The Potency entry in [12], in [3], in experiment [4], in [5], in experiment [14] and in experiment [15] was “inactive” each time. Moreover, the Potency entry in [6], in experiment [7], in experiment [16], in experiment [8], in experiment [9] and in [10] was “inactive” each time. The Potency result in [11] and in [17] was “inactive” each time. The activity, negative = inhibition in [13] (parasite line A) was 9.31% (inactive); in experiment [13] (parasite line B), 4.3% (inactive).
